Assay [1] is described as follows: qHTS RealTime-Glo MT Cell Viability Assay in HEK293 cells - 0 hour (AID 1224880). Also: top concentration of the series differs between compounds; nearly all actives have a fitted effect of over 45% in size. An outline of the steps: (§1)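 Cells were seeded together with NanoLuc luciferase and a prosubstrate that viable cells reduce to a luciferase substrate. After a 5 h incubation at 37 C/5% CO2, compounds were added and luminescence was measured repeatedly during 40 h of treatment.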
In general terms: Quantitative high-throughput screening tests each substance at several concentrations.

Assay [2] in a line: A CellTox Green Cytotoxicity Assay to monitor cytotoxicity in HEK293 cells - 32 hour (AID 1224881). Also: nearly all actives have a fitted effect of over 40% in size. An outline of the steps:
(§2)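 Nonlytic real-time cytotoxicity: HEK293 + CellTox Green reagent plated, 5 h preincubation, pintool compound addition (23 nL in DMSO), 37 C for 40 h, fluorescence measured at successive time points.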

Assay [3] in a line: A CellTox Green Cytotoxicity Assay to monitor cytotoxicity in HepG2 cells - 0 hour (AID 1224882). Also: nearly all actives have a fitted effect of over 35% in size. In a few lines: (§3)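 Read-out is fluorescence of a cyanine dye excluded from live cells that stains DNA of dead HepG2 cells, with signal proportional to cytotoxicity. Plates were read at 0, 8, 16, 24, 32 and 40 h after compound addition.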
Assay [4] can be described thus: A CellTox Green Cytotoxicity Assay to monitor cytotoxicity in HepG2 cells - 32 hour (AID 1224883). Also: nearly all actives have a fitted effect of over 50% in size. In a few lines:
as §3

Assay [5] in a line: A CellTox Green Cytotoxicity Assay to monitor cytotoxicity in HEK293 cells - 8 hour (AID 1224884). Also: nearly all actives have a fitted effect of over 35% in size. An outline of the steps: as §2
Assay [6] is described as follows: qHTS RealTime-Glo MT Cell Viability Assay in HepG2 cells - 16 hour (AID 1224885). Also: nearly all actives have a fitted effect of over 50% in size. An outline of the steps: (§4)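 Viability was tracked continuously by NanoLuc luminescence from prosubstrate reduced by living HepG2 cells, at successive time points over 40 h of compound exposure. Cells with reagent were preincubated 5 h at 37 °C before compound addition.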
Assay [7] is described as follows: qHTS RealTime-Glo MT Cell Viability Assay in HEK293 cells - 24 hour (AID 1224886). Also: nearly all actives have a fitted effect of over 50% in size. Also: potency is read from the fitted curve at half-maximal effect. An outline of the steps: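 Viability tracked continuously by luminescence as live cells reduce a prosubstrate for NanoLuc; HEK293 cells preincubated 5 h, compound-treated at 37 C, and read at 0, 8, 16, 24, 32 and 40 h.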
Assay [8] in a line: qHTS RealTime-Glo MT Cell Viability Assay in HEK293 cells - 8 hour (AID 1224887). Also: nearly all actives have a fitted effect of over 50% in size. Also: potency is read from the fitted curve at half-maximal effect. In a few lines: as §1
Assay [9] is described as follows: A CellTox Green Cytotoxicity Assay to monitor cytotoxicity in HEK293 cells - 16 hour (AID 1224888). Also: nearly all actives have a fitted effect of over 35% in size. An outline of the steps: as §2
Assay [10] in a line: qHTS RealTime-Glo MT Cell Viability Assay in HepG2 cells - 0 hour (AID 1224889). Also: nearly all actives have a fitted effect of over 50% in size. An outline of the steps: as §4
Assay [11] is described as follows: A CellTox Green Cytotoxicity Assay to monitor cytotoxicity in HepG2 cells - 8 hour (AID 1224890). Also: nearly all actives have a fitted effect of over 45% in size. In a few lines:
as §3

Assay [12] is described as follows: qHTS assay to identify small molecule antagonists of the estrogen receptor alpha (ER-alpha) signaling pathway using the BG1 cell line in the presence of 0.1 nM 17-beta-estradiol - cell viability counter screen (AID 1259241). Also: nearly all actives have a fitted effect of over 40% in size. An outline of the steps:
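Cytotoxicity counter-screen: live-cell protease activity measured by fluorescence (30 min reagent step) in the same wells. Cells were VM7Luc4E2 with endogenous ER-alpha and ERE-driven luciferase, treated 22 hr at 37C alongside 0.1 nM 17beta-estradiol final.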

The nature of assay [13]: qHTS assay to identify small molecule antagonists of the androgen receptor (AR) signaling pathway using the MDA cell line in the presence of 0.5 nM R1881 - cell viability counter screen (AID 1259242). Also: nearly all actives have a fitted effect of over 45% in size. An outline of the steps: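 Counter screen for cytotoxicity run in the same wells as the AR antagonist reporter screen: MDA-kb2 cells were treated 16 hr with test compounds and 0.5 nM R1881, then live-cell protease activity was measured by fluorescence.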

Assay [14] concerns the target Estrogen receptor (Homo sapiens) (UniProt P03372). Nature of the assay: qHTS assay to identify small molecule antagonists of the estrogen receptor alpha (ER-alpha) signaling pathway using the BG1 cell line in the presence of 0.1 nM 17-beta-estradiol (AID 1259244). Also: nearly all actives have a fitted effect of over 50% in size. An outline of the steps:
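Cells: VM7Luc4E2, endogenous ER-alpha, 4x ERE-luc stable. Pre-culture 5 d, phenol red-free, charcoal-stripped FBS. Plated 24 h, compound + E2 0.1 nM final, 22 h 37C/5% CO2. Readout ONE-Glo luminescence.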

A short description of assay [15]: qHTS assay to identify small molecule phospholipidosis (PLD) inducers (AID 1259344; active = well fitted curve in the direction sought with a large enough effect; an effect the other way counts as inactive or inconclusive; also: potency is read from the fitted curve at half-maximal effect). An outline of the steps: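 Phospholipidosis is scored by imaging LipidTOX-stained pits in HepG2 cells exposed to compound for 24 h at 37 C; pit counts and integrated intensities per well and per cell serve as outputs.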
Assay [16] can be described thus: qHTS assay to identify small molecule HDAC inhibitors (AID 1259364). Also: top concentration of the series differs between compounds; nearly all actives have a fitted effect of over 45% in size. An outline of the steps:
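Luminescence from a cell-permeant luminogenic class I/II HDAC substrate reports endogenous deacetylase activity in intact HCT-116 cells treated with compounds for 2 h.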

A short description of assay [17]: qHTS assay to identify small molecule HDAC inhibitors - cell viability counter screen (AID 1259365). An outline of the steps:
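CellTiter-Glo luminescence (30 min, room temperature) reported viability after a 2 h compound exposure at 37 C. Cells: wild-type HCT-116, 1,500 per well, seeded the night before.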

The nature of assay [18]: qHTS assay to identify small molecule agonists of the sonic hedgehog signaling (Shh) pathway - cell viability counter screen (AID 1259366). Also: nearly all actives have a fitted effect of over 50% in size. Also: potency is read from the fitted curve at half-maximal effect. An outline of the steps: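 Cytotoxicity counter screen: CellTiter-Fluor reagent added after 23 h compound exposure, then 1 h at 37C and fluorescence read. Cells were 3T3 Gli1-Luc, seeded 2,000 per well and dosed 4 h post-plating.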

Assay [19] can be described thus: qHTS assay to identify small molecule antagonists of the sonic hedgehog signaling (Shh) pathway - cell viability counter screen (AID 1259367). Also: nearly all actives have a fitted effect of over 55% in size. Also: potency is read from the fitted curve at half-maximal effect. An outline of the steps: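 Cells: 3T3 Gli1-Luc, 2,000/well, 4 hr pre-incubation. Compounds in DMSO, then conditioned medium. Incubation 24 hr, 37C, 5% CO2. CellTiter-Fluor at 23 hr, 1 hr, fluorescence.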
For assay [20], the target named is Androgen receptor (Homo sapiens) (UniProt P10275). Nature of the assay: qHTS assay to identify small molecule antagonists of the androgen receptor (AR) signaling pathway using the MDA cell line in the presence of 0.5 nM R1881 (AID 1259243). Also: nearly all actives have a fitted effect of over 50% in size. An outline of the steps:
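Luciferase luminescence is the read-out: compounds are tested for suppressing 0.5 nM R1881-driven MMTV reporter activity in MDA-kb2 cells after 16 hr at 37C.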

Results filed as inconclusive are left out. Activity calls are given as the source filed them. Unless noted, calls follow the shape of the dose curve; as a rule, active = well fitted curve in the direction sought with a large enough effect in the repeat runs; inconclusive = weak or mixed curves; inactive = no such curve, though single readings can be large; an effect the other way counts as inactive or inconclusive.

Sequence of Estrogen receptor (Homo sapiens) (P03372 whole entry, looked up): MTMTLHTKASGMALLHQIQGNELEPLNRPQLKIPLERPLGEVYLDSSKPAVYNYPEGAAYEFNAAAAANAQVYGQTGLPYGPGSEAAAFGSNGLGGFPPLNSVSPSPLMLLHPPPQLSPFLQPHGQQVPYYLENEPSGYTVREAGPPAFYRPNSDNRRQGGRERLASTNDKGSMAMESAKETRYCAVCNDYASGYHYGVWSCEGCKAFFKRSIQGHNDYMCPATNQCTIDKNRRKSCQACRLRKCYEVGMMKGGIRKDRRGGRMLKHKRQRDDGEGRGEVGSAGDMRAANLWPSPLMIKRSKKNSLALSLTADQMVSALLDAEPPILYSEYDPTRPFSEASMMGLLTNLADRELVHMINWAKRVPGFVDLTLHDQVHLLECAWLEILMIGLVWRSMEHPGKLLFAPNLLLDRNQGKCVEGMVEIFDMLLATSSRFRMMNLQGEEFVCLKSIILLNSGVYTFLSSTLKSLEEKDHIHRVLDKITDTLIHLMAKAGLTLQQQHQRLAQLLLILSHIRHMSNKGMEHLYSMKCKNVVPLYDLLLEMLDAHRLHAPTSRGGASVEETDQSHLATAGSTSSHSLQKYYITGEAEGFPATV
Sequence of Androgen receptor (Homo sapiens) (P10275 whole entry, looked up): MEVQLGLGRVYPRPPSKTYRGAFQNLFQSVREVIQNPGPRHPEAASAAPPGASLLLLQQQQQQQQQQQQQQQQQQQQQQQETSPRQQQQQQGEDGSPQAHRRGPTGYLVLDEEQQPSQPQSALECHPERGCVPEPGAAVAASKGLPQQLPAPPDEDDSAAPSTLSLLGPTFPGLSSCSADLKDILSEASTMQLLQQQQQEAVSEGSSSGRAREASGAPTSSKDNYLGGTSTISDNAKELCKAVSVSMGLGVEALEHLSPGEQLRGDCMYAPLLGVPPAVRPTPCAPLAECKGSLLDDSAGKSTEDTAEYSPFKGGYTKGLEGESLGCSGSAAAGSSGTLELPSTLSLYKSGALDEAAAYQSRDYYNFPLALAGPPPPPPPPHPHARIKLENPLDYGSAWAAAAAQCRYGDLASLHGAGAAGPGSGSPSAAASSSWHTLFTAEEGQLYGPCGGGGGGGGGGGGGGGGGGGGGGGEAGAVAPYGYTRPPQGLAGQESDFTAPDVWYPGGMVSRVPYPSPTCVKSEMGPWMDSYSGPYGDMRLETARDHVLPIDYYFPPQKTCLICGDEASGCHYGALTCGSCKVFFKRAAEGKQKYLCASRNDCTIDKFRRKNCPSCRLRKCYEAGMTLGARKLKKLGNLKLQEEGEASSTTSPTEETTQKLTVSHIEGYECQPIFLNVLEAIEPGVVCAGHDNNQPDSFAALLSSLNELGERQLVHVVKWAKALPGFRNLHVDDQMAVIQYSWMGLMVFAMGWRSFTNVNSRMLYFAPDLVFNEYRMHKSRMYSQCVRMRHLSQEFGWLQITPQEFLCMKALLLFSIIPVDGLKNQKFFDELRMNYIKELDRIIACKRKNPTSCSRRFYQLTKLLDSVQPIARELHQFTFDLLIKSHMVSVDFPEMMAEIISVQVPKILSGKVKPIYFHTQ

As to `CCN(CC)CCOC(=O)C(O)(c1ccccc1)c1ccccc1`, the result in [1], in assay [3], in assay [10], in assay [12] and in assay [17] was inactive. Further, the Potency entry in assay [2], in assay [4], in assay [5], in [6], in assay [7] and in assay [8] was “inactive” throughout. Also, the Potency entry in assay [9], in assay [11], in assay [13], in assay [14], in assay [15] and in [16] was “inactive” each time. Besides, the Potency entry in assay [18] and in [19] was “inactive” throughout.

Consider `CC1NCCOC1c1ccccc1` (stereo not drawn), for which the call in [1], in [3], in [10], in assay [12] and in assay [17] was inactive. For the same compound, the Potency result in assay [2], in [4], in assay [5], in [6], in [7] and in assay [8] was “inactive” in each case. In addition, the Potency result in assay [9], in assay [11], in assay [13], in assay [14], in assay [15] and in assay [16] was “inactive” in each case. Moreover, the Potency result in [18] and in [19] was “inactive” each time.

Turning to `CCN(CCO)CCO`, the outcome in [1], in assay [3], in [10], in assay [12] and in [17] was inactive. Moreover, the Potency result in [2], in assay [4], in assay [5], in assay [6], in assay [7] and in [8] was “inactive” in each case. Moreover, the Potency entry in assay [9], in [11], in [13], in [14], in assay [16] and in [18] was “inactive” in each case. Moreover, in assay [19], the Potency result is “inactive”.

For `S=C=S`, the compound was called inactive in [1], in assay [3], in assay [10], in assay [12] and in assay [17]. Also, the Potency entry in assay [2], in assay [4], in [5], in [6], in assay [7] and in assay [8] was “inactive” in each case. Also, the Potency entry in [9], in [11], in assay [13], in [14], in [15] and in [16] was “inactive” throughout. Also, the Potency result in assay [18] and in assay [19] was “inactive” throughout.

As for `CC(Cc1ccccc1)NCCn1cnc2c1c(=O)n(C)c(=O)n2C` (stereo not drawn), the result in assay [1], in assay [3], in assay [10], in [12] and in assay [17] was inactive. Also, the Potency result in assay [2], in assay [4], in [5], in assay [6], in assay [9] and in assay [11] was “inactive” each time. The Potency result in assay [13], in assay [14], in assay [15] and in assay [16] was “inactive” throughout. The values for the Potency in [7] and in [8] were 21.6 µM (active) and 24.2 µM (active), respectively.

In the case of `CN(C)C(=O)Oc1cc(OC(=O)N(C)C)cc(C(O)CNC(C)(C)C)c1` (stereo not drawn), the call in assay [1], in assay [3], in assay [10], in assay [12] and in [17] was inactive. The Potency result in [2], in [4], in [5], in assay [6], in assay [7] and in assay [8] was “inactive” in each case. Also, the Potency entry in assay [9], in assay [11], in assay [13], in [20], in [14] and in assay [15] was “inactive” each time. In addition, the Potency result in assay [16], in assay [18] and in [19] was “inactive” each time.

On to `CCNc1nc(NCC)nc(SC)n1`, for which the compound was classed as inactive in assay [1], in assay [3], in [10], in assay [12] and in assay [17]. The Potency entry in [2], in assay [4], in assay [5], in assay [6], in assay [7] and in assay [8] was “inactive” each time. Besides, the Potency result in assay [9], in [11], in assay [13], in assay [14], in [16] and in [18] was “inactive” throughout. Besides, in assay [19], the Potency result is “inactive”.

With `NC1(c2ccccc2)CCCCC1`, the outcome in assay [1], in assay [3], in assay [10], in assay [12] and in assay [17] was inactive. Further, the Potency result in assay [2], in assay [4], in [5], in assay [6], in [7] and in [8] was “inactive” in each case. Besides, the Potency entry in [9], in assay [11], in assay [13] and in assay [14] was “inactive” throughout. Further, the Potency in assay [15] was 8.91 µM (active); in assay [18] it was 30.4 µM (active); in assay [19], 27.1 µM (active).

Source of the values: PubChem BioAssay (Tox21).
